Source: the supplement of paper PMC6555819

tested on: VDR:RXRa (NR concentration 270 nM, RXRa partner concentration 90 nM); test: PBM binding z-score (relative to random genomic background probes); higher = stronger binding; sequences stand for … in GC…GCGATTGACAGCGTAGAATGAAGG
Protocol: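 Protein-binding microarray (Agilent 4x180K custom design, double-stranded 60-nt probes: 5' GC cap, 34-nt variable region, 24-nt constant primer region; full probe sequence given). Purified or IVT nuclear receptor:RXRα heterodimers (3:1 NR:RXRα, mostly 270:90 nM) or homodimers were incubated for 1 h in PBS with 2% milk and no ligand, then detected with Alexa488 antibodies. Fluorescence from o1-orientation probes (~5 replicates averaged) was converted to z-scores against 500 random hg19 background probes. Variable regions are seed direct-repeat (DR0–DR5) sites, all their single-nucleotide variants and half-site ablations.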

Row | Sequence | PBM binding z-score
1 | CGTCCAAGGTCAATGCTAGGTCAGCGAAAGCATT | 4.93
2 | GCGACTGGGGCATCAACAGGTTACCATAACTTAA | 0.0297
3 | CAAACTAGGTCACCGGAAGGTCTAAGTCCGCATG | 3.1
4 | CCTAGCAGGCCAATCTGGCTCACTCAAGGCTTGA | -0.563
5 | CCTCGTTGGTCAAGGTCACACACGCTATAGGTAC | 3.93
6 | CCTAGCAGGCCAGGGACACTCAAGCATTTCGCTT | -0.417
7 | AGTCAAAGTTCACTACGTAACGTAAGATTCAGCT | 3.72
8 | TCAGACAGGTGAAGGTAACTCAGGTACGCAGTCG | 0.943
9 | CCGAGTAGGTTATGGGGAATTCAGGCAACGGTGA | 0.0968
10 | GCAGACAGGTGAAACGCAGGTAACCCAGGGTGGC | -0.517
11 | TCTTGTTGATCAAGCAGGTTAAGAAAGCCTGAGT | 0.244
12 | CTTCCAAGGTCATAGGAGGTCAGTGAAGACAGAT | 6.66
13 | TCGAGTAGGTTACCAATGGGGCATACAGCTTTCT | 0.221
14 | CTCGGAAGGTCGTGCTCAGGTGAGTATACCAAAC | 1.58
15 | AATACAGGGTCATCGTAGGCCAGAATACGCACAG | 5.15
16 | TCCAGTAGGTTACCAATGGGGCATTCAGCTTTCT | 0.0983
17 | CCTTACGGGTCACGAGATTATAGCACGACGAGCG | 3.55
18 | TGAATGAGGTTAAAGATGAGGGAACGTGGCGTCG | 1.48
19 | CCTGCTAGGTCATGGTCAGCCAATCTACAGTATG | 1.71
20 | CCTATTAGTTGACCATAATGGCAACCGAAGCTCG | 0.509

Row | Sequence | PBM binding z-score
21 | TTACCAAGGTGAGCGGAGGTCGTTGATCCAACTC | 3.36
22 | ACTAGCAGGCCAAGTTTGGGTCTCTCAAACAAAG | -0.766
23 | ATGTGTAGGTTAAGGGTCATTCAGGTTGGTTCGC | 5.79
24 | TGTCAAAGTGCAAAGGTAACGTAAGTATCCACAC | 1.59
25 | GCTAGCAGGCCATTTGGGTCACTCCATGACGGGC | 0.513
26 | CCGACTGGGGCAAAGGTTACCCTACTCAGTACGA | 1.23
27 | GCTATTAGTTTAAAGGGCAACCGAATGATTCTCG | 0.65
28 | AGAATGAGGTGAAGATCAGGGAAACAGAATACAT | 0.178
29 | TCTATTAGTTGATTAGGGCTACCGAAACAGCGGA | 0.473
30 | GCGACTGGGGCAAACCAGGTTACCATAAGGTTGG | 0.416
31 | CATACAGGGTCAGCTGGGCCAGAGTAGGGACGGC | 3.63
32 | TGAATGAGTTTAAAGATCAGGGAACGTGGCGTCG | 1.09
33 | AGAATTAGGTTAAGATCAGGGAAACAGAATACAT | 0.418
34 | ATCTCCAGGTAACAAGTTCAGTGAAAGAGAGGAC | 2.42
35 | CGTCCAAGGTCAGCAGCTCAGTGAAAGCGACGTG | 2.09
36 | AGTCAAAGTTCAGTACGAGGTAACGTAAAGCACG | 2.89
37 | AGAATGAGCTTAAGATCAGGGAAACAGAATACAT | -0.396
38 | TAGCCTAGGTCATTCAGGGGCCATTATAGAAAGC | 4.23
39 | AGAACGAGGGCACGCTGAGTTGATAACAGAGTAG | 2.06
40 | TTACCAAGATGAAAGGTCGTTGATGCACGCCTTG | 1.69
